Consider 35 compounds from PubChem BioAssay AID1259343 (VanderVen Lab, College of Veterinary Medicine, Cornell …, 2017).

Structures are written as SMILES. Out of some 6,200 compounds screened, about 2,900 (47%) were called active. The set was probably picked from earlier hits. This is one part of the list. Values without a mark were called inactive. Cut-off read from the data, not from the text of the source: active = inhibition above about 50%; inactive = the rest.

The test in a line: Mycobacterium tuberculosis growth inhibition, primary screen (AID 1259343). Particulars: inhibition: at 10 µM, hits give high values; outcome: 10 uM.
As for `COc1ccc(NC(=O)c2sc(=O)n(Cc3ccccc3)c2C)cc1`, the inhibition is 5.9%.
For `Cc1cc(NC(=O)CSc2nc3ccccc3c(=O)n2C2CCCC(C)C2C)on1` (stereo not given), the inhibition is 9.06%.
Regarding `CC1CN(C(=O)Nc2ccccc2C(F)(F)F)c2cccnc2N1` (stereo not given), the inhibition is 24.7%.
Consider `NC(=O)c1cc(Cl)ccc1OCc1ccccc1Br`, for which the inhibition was 1.54%.
Regarding `Cn1c2c(c3cc(-c4cccc5c4CCNC5)ccc31)CCCC2=O`, the inhibition is 10.9%.
Take `CN(C)C(=O)c1csc(-c2csc(NCC3CCC3)n2)c1`: the inhibition is 38.9%.
`CCC(C)C(=O)Nc1nc(-c2ccc(Cl)cc2)c(C)s1` (stereo not given): the inhibition was 70.1% (active).
Take `O=C(NC1CC1c1ccccc1)C1(c2ccccc2)CCC1` (stereo not given): the inhibition is 38.3%.
For the compound `COc1ccc(C(N)c2csc(Nc3cc(Oc4ccccc4)ncn3)n2)cc1` (stereo not given), the inhibition was 58.8% (active).
As for `NC(=O)COc1ccc(C(=O)N2CCc3sccc3C2)cc1`, the inhibition was 67% (active).
For the compound `Cc1nn2c(NCCCN(C)C)cc(-c3ccccc3)nc2c1-c1ccccc1`, the inhibition was -0.28%.
On to `Cc1cc(CC(=O)NC2CC2c2ccc(Br)cc2)no1` (stereo not given), for which the inhibition was 13.2%.
In the case of `COc1ccc(-c2csc(NCc3ccco3)n2)cc1`, the inhibition is 70.6% (active).
For the compound `C=CC[n+]1c(-c2ccccc2)csc1Nc1ccccc1OC`, the inhibition was 88.1% (active).
Under `CC(=NN=C1NC(=O)CS1)c1cc2ccccc2oc1=O` stands 91.1% (active); under `CC(=O)/C(=N/Nc1ccccc1[N+](=O)[O-])Oc1ccc(Br)cc1`, -28.4%; under `C=C(C)COc1cccc(C(=O)NCc2noc(C3CCCC3)n2)c1`, 38.4%.
The figure for `O=C(NCCc1ccccc1)c1ccc(OC2CCN(C(=O)C3CC34CCC4)CC2)cc1` (stereo not given) is 19.3%; for `Cc1ccc(-c2nc3c(NCc4cccc(N(C)C)c4)nccc3[nH]2)cc1` it is 65.2% (active); for `c1ccc2sc(CSc3ncnc4sccc34)nc2c1` it is 35%.
Regarding `Clc1ccccc1C(c1ccccc1)(c1ccccc1)n1ccnc1`, the inhibition is 68.1% (active).
Turning to `Cc1nc(SC(C)C(=O)NC(N)=O)c2c(C)c(C)sc2n1` (stereo not given), the inhibition is -7.75%.
`Cc1ccc(CSc2nc(CC(=O)O)cs2)cc1`: the inhibition was 31.9%.
In the case of `Nc1ccc(Oc2ccc(N)cc2)cc1`, the inhibition was -13.3%.
For `Cc1ccc(CN2CCC(C(=O)Nc3ccc(Oc4cccnc4)cc3)CC2)o1`, the inhibition is 61.8% (active).
For `N#Cc1ccc(Nc2ccc(OC3CCCC3)cc2)nc1`, the inhibition is 93.4% (active).
The figure for `FC(F)(F)c1ccccc1Oc1ccc2c(C3CC3)noc2n1` is 92.9% (active); for `Nc1ncc(Cc2ccc(Cl)cc2F)s1` it is 35.3%; for `CC(C)NC(=O)CSc1nnc(Nc2ccccc2Cl)s1` it is 78.8% (active).
Take `Cn1cnnc1SCC(=O)Nc1ccc2oc3ccccc3c2c1`: the inhibition was 76.7% (active).
As for `CCC(=O)Nc1cc(-c2cccs2)nn1-c1nc(C)cc(=O)[nH]1`, the inhibition was 99.9% (active).
Under `CCN(CC)C(=S)S` stands 92.6% (active); under `CN(C)CCCNc1cc(C(C)(C)C)nc2c(-c3ccc(Cl)cc3)cnn12`, 36.7%.
In the case of `Cc1cc(Cl)cc(C)c1OCC(=O)NNc1ccc(F)cc1`, the inhibition was 96.3% (active).
For the compound `Cc1cccc(C)c1NC(=O)CN(C)c1cnn(Cc2ccccc2)c(=O)c1Cl`, the inhibition is 32.3%.

For orientation: inhibition means the change of the read-out against control, counted positive when it falls.
